The panel holds about 83,000 compounds, 20% with a hit somewhere; the sample as a whole holds those more often.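 Note: values are percent growth. 100 is the growth of untreated cells, values between 100 and 0 indicate rising inhibition; between -100 and 0 indicates cell death.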 Unmarked numbers belong to inactive results. Calls of active or inactive are those of the source. How the source made its calls: active means growth percent below 10; inactive means the rest.
How the values were obtained:
Test in all cases: NCI-60 one-dose screen, 48 h (100 = growth as untreated, 0 = no growth, -100 = all killed)
Settings in all cases: 10 µM unless noted
[1] = tested on: NCI-H322M lung
[2] = tested on: HOP-62 NSCLC
[3] = tested on: NCI-H460 lung
[4] = tested on: HOP-92 NSCLC
[5] = tested on: NCI-H522 lung
[6] = tested on: A549/ATCC NSCLC
[7] = tested on: 786-0 renal
[8] = tested on: COLO 205 colon
[9] = tested on: DU-145 prostate
[10] = tested on: K-562 leukemia
[11] = tested on: MALME-3M melanoma
[12] = tested on: MDA-MB-231 breast
[13] = tested on: RXF 393 renal
[14] = tested on: SF-268 CNS
[15] = tested on: SF-295 CNS
[16] = tested on: SF-539 CNS
[17] = tested on: UACC-257 melanoma
[18] = tested on: M14 melanoma
[19] = tested on: HCT-15 colon

Structure (SMILES) | growth [1] | growth [2] | growth [3] | growth [4] | growth [5] | growth [6] | growth [7] | growth [8] | growth [9] | growth [10] | growth [11] | growth [12] | growth [13] | growth [14] | growth [15] | growth [16] | growth [17] | growth [18] | growth [19]
NS(=O)(=O)c1cccc(Nc2nc(SCC(=O)c3ccc(Cl)cc3)nc3ccccc23)c1 | 81.5% | 36.2% | 48.4% | 24.5% | 59.4% | 79.5% | 74.4% | 105% | 78.3% | 68.2% | 66.4% | 56% | 72.2% | 41.8% | 71.8% | 50.9% | 95% | 99.3% | 88.8%
COc1cccc(NC2=CC(=O)C(C)=C(C)C2=O)c1 | 102% | 106% | 101% | 104% | 49.8% | 101% | 95.8% | 103% | 113% | 12.5% | 101% | 41.4% | 55.8% | 74.5% | 105% | 21.7% | 54.7% | 97% | 91.9%
CN(C)c1ccc(/C=c2\sc3nc4ccccc4n3c2=O)cc1 | 90.8% | 108% | 105% | 103% | 102% | 117% | 98.5% | 111% | 110% | 96.8% | 101% | 91.2% | 117% | 109% | 109% | 96.5% | 117% | 102% | 107%
O=C(N/N=C/c1ccc(Cl)s1)c1[nH]c2ccc(Br)cc2c1-c1ccccc1 | 49.4% | 30.2% | 3.42% (active) | 35.6% | -35.1% (active) | 21.2% | 7.94% (active) | -68.4% (active) | 22% | 6.77% (active) | 53.4% | 1.52% (active) | 71.7% | 42.1% | 15.5% | 3.35% (active) | 52% | 5.47% (active) | 15.6%
CC(=NNc1ncnc2ccccc12)c1ccc(S(C)(=O)=O)cc1 | 100% | 95% | 108% | 95.1% | 100% | 111% | 102% | 113% | 115% | 96.9% | 98.3% | 93% | 114% | 108% | 97.1% | 97.6% | 108% | 92.5% | 96.5%
O=C(CCN1C(=O)/C(=C/c2ccccc2)SC1=S)N1CCOCC1 | 87.2% | 114% | 99.3% | 94.6% | 58.3% | 101% | 82.6% | 119% | 77.3% | 43.1% | 72.9% | 75.9% | 77.1% | 97.7% | 98.1% | 91.8% | 91.4% | 76.8% | 53.7%
CC(C)Sc1nc(Nc2ccc(S(N)(=O)=O)cc2)c(C#N)c(-c2ccc(F)cc2)n1 |  |  |  |  | 73.5% |  |  | 79% | 25.1% | 36.3% | 14.8% | 38.6% |  | 39.1% |  |  | 93.3% | 17.9% | 43.5%
NS(=O)(=O)c1ccc(Nc2nc(Nc3ccccc3)nc(-n3nc(-c4ccccc4)cc3-c3ccccc3)n2)cc1 | 57.2% | 63.7% | 5.81% (active) | 26.8% | 58.5% | 25.9% | 20.1% | 9.92% (active) | 32.3% | 11.5% | 60% | 37% | 22.8% | 37.8% | 34.3% | 37.2% | 59.6% | 26.5% | 18.3%
